Giardia FBPA inh: blocks Giardia fructose-bisphosphate aldolase activity. purified Giardia FBPA. Potency, µM (titrated, usually from 59.6 µM), for inactives: at the top dose activity, negative = inhibition, actives largely listed as inhibitors. 290,000 tested, 0.71% active; also: potency is read from the fitted curve at half-maximal effect; % is scaled to controls: 0 for no effect and ±100 for the full control effect; nearly all actives have a fitted effect of over 55% in size
Target sequence (A8B2U2 whole entry, looked up): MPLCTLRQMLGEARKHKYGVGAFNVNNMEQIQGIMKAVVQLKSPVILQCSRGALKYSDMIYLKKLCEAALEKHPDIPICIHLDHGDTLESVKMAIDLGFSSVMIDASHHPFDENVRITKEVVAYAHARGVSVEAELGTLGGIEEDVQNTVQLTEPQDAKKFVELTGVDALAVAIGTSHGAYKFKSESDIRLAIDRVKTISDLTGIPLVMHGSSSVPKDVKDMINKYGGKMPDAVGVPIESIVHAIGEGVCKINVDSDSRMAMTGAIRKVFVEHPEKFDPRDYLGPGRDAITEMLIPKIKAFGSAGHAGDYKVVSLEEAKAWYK
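Giardia FBPA (40 nM reagent) was preincubated 10 min at RT with compound (up to 57.5 uM final), then substrate plus GAPDH/TPI/NAD/arsenate coupling system with diaphorase/resazurin was added; resorufin fluorescence (525/598 nm) was read after 20 min.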
RE007 growth inh: less growth of the S. pombe RE007 Vpr strain | S. pombe RE007 Vpr strain, BacTiter-Glo ATP luminescence, 24 h | Potency, µM (doses to about 92.2 µM), for inactives: top-dose activity change, negative = less growth, hits mostly inhibitors | 360,000 tested, 0.21% active; active = well fitted falling curve with a large enough effect; inconclusive = small, poorly fitted or top-dose-only effect; inactive = no such curve, though single readings can be large or run the other way; also: potency is read from the fitted curve at half-maximal effect; % is scaled to controls: 0 for no effect and ±100 for the full control effect; nearly all actives have a fitted effect of over 50% in size
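Fission yeast strain RE007, carrying one chromosomally integrated HIV-1 vpr copy, was seeded at OD 0.01 in PMG+AL medium with 23 nL pinned compound. After 24 h at 30 °C and 99% humidity, viability was read by BacTiter-Glo luminescence.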
LmPK inh: blocks Leishmania mexicana pyruvate kinase activity | purified LmPK, Kinase-Glo ATP luminescence, 1 h | Potency, µM (top dose mostly 57.5 µM), for the others: top-dose activity change, negative = inhibition, actives largely listed as inhibitors | 290,000 tested, 0.37% active; also: potency is read from the fitted curve at half-maximal effect; % is scaled to controls: 0 for no effect and ±100 for the full control effect
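In 50 mM imidazole pH 7.2 with 7 mM MgCl2, LmPK (0.1 nM) turned over PEP (0.5 mM) and ADP (0.1 mM) for 1 h at room temperature. Luciferase read-out of ATP.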
Shiga toxin inh: Shiga toxin inhibition. Vero cells, Shiga toxin protein synthesis inhibition reporter. inhibition, % at 38.7 µM. 290,000 tested, 9.2% active; in the data active = inhibition mostly above about 28%, no sharp cut-off; inactive = mostly below about 43%; also: 0% is about no effect
CHX counter: affects cycloheximide protein synthesis inhibition readout, counter-screen; 300,000 tested, 12% active; AID 2314; max response, %; cell reporter, cycloheximide protein synthesis inhibition counterscreen; in the data active = max response mostly above about 13%, no sharp cut-off; inactive = mostly below about 14%; also: read at 38.3 µM for the half of the compounds with a filed dose; 0% is about no effect
Tb PYK inh: blocks Trypanosoma brucei pyruvate kinase. Q57TT1. TbPYK enzyme, Kinase-Glo Plus ATP luminescence, 45 min. Potency, µM (series often up to 76.8 µM), for the others: top-dose activity, negative = inhibition, actives largely listed as inhibitors. 410,000 tested, 0.12% active; also: potency is read from the fitted curve at half-maximal effect; % is scaled to controls: 0 for no effect and ±100 for the full control effect; nearly all actives have a fitted effect of over 50% in size
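Assay buffer: 50 mM TEA pH 7.2, 100 mM KCl, 10 mM MgCl2, 0.05% BSA, 0.01% Tween-20. Pyruvate kinase from T. brucei plus substrate met compound, then ADP (130 uM final). Luminescence was read post 45 min RT.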
* = called active by the depositor; [ ] = remark or other dose. The entries come from a sample that favours hits as a whole. Unless noted, calls follow the shape of the dose curve; as a rule, active = well fitted curve in the direction sought with a large enough effect; inconclusive = small, poorly fitted or top-dose-only effect, or another doubt; inactive = no such curve, though single readings can be large; an effect the other way counts as inactive or inconclusive.

For N/C(=N\OC(=O)Nc1ccccc1)c1ncc([N+](=O)[O-])s1 the results were Giardia FBPA inh 0%, RE007 growth inh -7%, LmPK inh 6%, Shiga toxin inh 44, CHX counter 28* and Tb PYK inh -16%.
Screening Cc1csc2nc(COC(=O)c3ccccc3NC(=O)COc3ccccc3F)cc(=O)n12 returned Tb PYK inh 5%.
Screening CCc1ccc(C(=O)N2CCC(c3nc(-c4ccc(S(=O)(=O)N5CCCC5)cc4)no3)CC2)cc1 returned Tb PYK inh 1%.
`CC(C)Oc1ccc(C(=O)Nc2ccc(N(C)C)cc2)cc1` gave Giardia FBPA inh 4%, RE007 growth inh 5%, LmPK inh 4%, Shiga toxin inh 90*, CHX counter 25* and Tb PYK inh inconclusive.
For CCOC(=O)c1ccc2[nH]c3c(c2c1)CCCCC3=O the results were Giardia FBPA inh 1%, RE007 growth inh -2%, LmPK inh 0%, Shiga toxin inh 50*, CHX counter 15* and Tb PYK inh 4%.
For O=C(NCc1ccccc1)c1ncn(Cc2ccccc2)c1C(=O)NCc1ccccc1 the results were RE007 growth inh 12% and Tb PYK inh -7%.
CCNC(=O)[C@H](C)/C=C/C(NC(=O)OCc1ccccc1)c1ccc(C(=O)OC)cc1 (stereo partly specified) was read as Giardia FBPA inh 5%.
For CCOc1ccc(N(C(=O)c2ccc(Cl)cc2)S(=O)(=O)c2ccc3c(c2)n(C)c(=O)n3C)cc1 the results were Tb PYK inh 2%.
For NC(=S)c1cc2ccc(O)cc2oc1=O the results were Giardia FBPA inh -1%, RE007 growth inh -20%, LmPK inh inconclusive, Shiga toxin inh -5, CHX counter -3 and Tb PYK inh -8%.
COc1ccc(CNc2cc(C)ccn2)c(O)c1 was read as Giardia FBPA inh 3%, RE007 growth inh 0%, LmPK inh 4%, Shiga toxin inh 79*, CHX counter 25* and Tb PYK inh 5%.
Cc1cc(C)cc(N(CC(=O)NCc2ccco2)S(=O)(=O)c2ccccc2)c1 was read as Giardia FBPA inh 4%, RE007 growth inh 2%, LmPK inh 2%, Shiga toxin inh 48*, CHX counter 9 and Tb PYK inh 6%.
Cc1ccc(NC(=O)C2=C(c3ccccc3)S(=O)(=O)CCS2(=O)=O)cc1 was read as Giardia FBPA inh -1%, RE007 growth inh 2%, LmPK inh 5%, Shiga toxin inh 22, CHX counter 34* and Tb PYK inh -12%.
For O=C(Cc1ccc(Cl)cc1)Nc1nc2ccccc2[nH]1 the results were Giardia FBPA inh 0%, RE007 growth inh -3%, LmPK inh 5%, Shiga toxin inh 7, CHX counter -1 and Tb PYK inh 1%.
Cn1cccc1-c1nc2ccc(NC(=O)c3ccccc3)cc2[nH]1 was read as Giardia FBPA inh -10%, RE007 growth inh -8%, LmPK inh 0%, Shiga toxin inh 36*, CHX counter 20* and Tb PYK inh 4%.
For Cc1cc(C)nc(N/N=C/c2ccco2)n1 the results were Giardia FBPA inh inconclusive, RE007 growth inh -10%, LmPK inh -12%, Shiga toxin inh -36, CHX counter -2 and Tb PYK inh 3%.
For Cc1cc(Oc2ccccc2)nc(-c2ccccc2)n1 the results were RE007 growth inh -6%, LmPK inh -2%, Shiga toxin inh 20, CHX counter 27* and Tb PYK inh 2%.
COc1cc(C(=O)NCc2ccc3c(c2)CCN3C(=O)c2ccncc2)cc(OC)c1OC was read as Tb PYK inh 2%.
Cn1c2ccccc2c2cc(C(=O)N3CCN(CCO)CC3)sc21 was read as Giardia FBPA inh -17%, RE007 growth inh -2%, LmPK inh -2%, Shiga toxin inh 14, CHX counter 14* and Tb PYK inh -1%.
Screening CCNC(=S)/C(=C(/[O-])c1ccc([N+](=O)[O-])cc1)[n+]1ccccc1 returned Giardia FBPA inh -10%, RE007 growth inh 9%, LmPK inh 5%, Shiga toxin inh -14, CHX counter 2 and Tb PYK inh -12%.
CC1CCCN(C(=O)Cn2nnc(-c3ccccc3F)n2)C1 (stereo unspecified) was read as Giardia FBPA inh -4%, RE007 growth inh -17%, LmPK inh 3%, Shiga toxin inh 49*, CHX counter 39* and Tb PYK inh -4%.
COc1ccc(CC(=O)Nc2nc3ccc(F)cc3s2)cc1S(=O)(=O)N1CCOCC1 was read as Giardia FBPA inh 10%, RE007 growth inh 15%, LmPK inh 2%, Shiga toxin inh 70*, CHX counter 40* and Tb PYK inh -11%.
For COC(=O)c1ccc(NC(=O)C(=O)NCCc2csc(-c3ccc(F)cc3)n2)cc1 the results were Tb PYK inh 1%.
O=C(Oc1ccc2[nH]cc(CCN3C(=O)c4ccccc4C3=O)c2c1)c1ccco1 was read as Giardia FBPA inh 0%, RE007 growth inh -3%, LmPK inh -2%, Shiga toxin inh 41, CHX counter 27* and Tb PYK inh 2%.
`Cc1ccc(CN(Cc2ccco2)C(=O)c2ccccc2Cl)o1` gave Tb PYK inh 4%.
Screening COc1cc(Cl)c(C)cc1Nc1nc2ccccc2c2nnc(C)n12 returned Tb PYK inh 10%[15.4 µM].
Cc1[nH]n(-c2ccccc2)c(=O)c1C=NCc1ccncc1 was read as Giardia FBPA inh -3%, RE007 growth inh 7%, LmPK inh 2%, Shiga toxin inh 10, CHX counter 11 and Tb PYK inh 17%.
`CN(C)CCSc1nnc(-c2ccccc2)o1` gave Giardia FBPA inh -8%, RE007 growth inh 8%, LmPK inh 2%, Shiga toxin inh 57*, CHX counter 39* and Tb PYK inh 1%.
CCC(C)NC(=O)Cn1c(=O)n(-c2ccc(Cl)c(Cl)c2)c(=O)c2c(C)c(C(=O)N(CC)CC)sc21 (stereo unspecified) was read as Tb PYK inh -5%.
`Cc1cccc(C(C)C)c1NC(=O)Cc1ccc(S(=O)(=O)N2CCOCC2)s1` gave RE007 growth inh 1% and Tb PYK inh 1%.

From PubChem
